Measurements taken from PubChem BioAssay AID504452 (The Scripps Research Institute Molecular Screening Center, 2011).
Calls of active or inactive are those of the source. No stated cut-off is given here; in the data, active means activation above about 85%; inactive means the rest.

Molecular target: Peroxisome proliferator-activated receptor gamma (Homo sapiens) (UniProt P37231)
Assay: PPARg partial agonist activation, primary screen, cell-based, luciferase reporter, luminescence (AID 504452);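 further: Cos-1 cells carrying PPARgamma and a response element luciferase reporter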
Conditions: at 5 µM, stronger effect = higher value; activation (% of full agonist control): measured here: relative to full agonist control

Peroxisome proliferator-activated receptor gamma (Homo sapiens), sequence (P37231 whole entry, looked up): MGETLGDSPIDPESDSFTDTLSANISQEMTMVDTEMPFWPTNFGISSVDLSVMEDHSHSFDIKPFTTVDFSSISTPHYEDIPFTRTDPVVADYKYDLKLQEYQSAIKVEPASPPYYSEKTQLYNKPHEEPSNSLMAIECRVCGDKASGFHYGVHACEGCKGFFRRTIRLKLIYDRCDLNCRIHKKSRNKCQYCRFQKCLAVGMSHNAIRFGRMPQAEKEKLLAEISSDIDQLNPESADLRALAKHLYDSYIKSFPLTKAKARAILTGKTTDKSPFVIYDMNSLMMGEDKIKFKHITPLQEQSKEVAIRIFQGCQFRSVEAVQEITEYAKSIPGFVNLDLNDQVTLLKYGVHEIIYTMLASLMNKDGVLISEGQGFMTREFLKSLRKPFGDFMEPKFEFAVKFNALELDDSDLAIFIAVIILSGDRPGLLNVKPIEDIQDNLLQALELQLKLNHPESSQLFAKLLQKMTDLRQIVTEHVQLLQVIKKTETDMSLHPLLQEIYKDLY

Compound | activation (% of full agonist control) [%] | activation (% of partial agonist control)
CCOC(=O)N1CCN(C(=O)c2ccc(S(=O)(=O)c3ccc(C)cc3)c(NC(C)=O)c2)CC1 | 37.2 | 82.4% (inactive)
O=C(CN(c1ccc(F)cc1)S(=O)(=O)c1ccccc1)NC1CC2CCC1C2 (stereo unspecified) | 24.2 | 53.5% (inactive)
Cc1ccc2nc(N3C(=O)C(O)=C(C(=O)c4ccco4)C3c3ccc(O)cc3)sc2c1 (stereo unspecified) | 40.9 | 90.5% (active)
O=C(COc1coc(CN2CCc3ccccc3C2)cc1=O)Nc1ccc(F)cc1F | 44.3 | 98.2% (active)
CC(Oc1ccc2c(c1)oc(=O)c1ccccc12)C(=O)NC(Cc1c[nH]c2ccc(O)cc12)C(=O)O (stereo unspecified) | 49.2 | 109% (active)
CC(OC(=O)CNC(=O)c1ccc(F)cc1)C(=O)Nc1ccc(S(=O)(=O)N2CCOCC2)cc1 (stereo unspecified) | 34.9 | 77.2% (inactive)
Cc1cc(C(=O)CN2C(=O)C(=O)N(Cc3ccccc3)C2=O)c(C)n1Cc1ccc(F)cc1 | 38 | 84.1% (inactive)
O=C(O)c1ccc(N2C(=O)CC(SC(=Nc3ccccc3)Nc3ccccc3)C2=O)cc1 (stereo unspecified) | 38.3 | 84.7% (inactive)
CCOc1ccc(CN2CCN(Cc3cccc4nonc34)CC2CCO)cc1 (stereo unspecified) | 44.9 | 99.4% (active)
COc1ccc(CN(C)C(=O)[C@H](Cc2ccccc2)NC(=O)c2ccco2)c(OC)c1 | 32.8 | 72.7% (inactive)
Cc1ccc2nc(N3C(=O)C(O)=C(C(=O)c4ccc(C)o4)C3c3ccco3)sc2c1 (stereo unspecified) | 45.8 | 101% (active)
O=C1C(=O)N(Cc2cccnc2)C(c2cccc(F)c2)/C1=C(/O)c1ccc2c(c1)OCO2 (stereo unspecified) | 35.2 | 77.9% (inactive)
COc1ccc(/C=C(\NC(=O)c2ccco2)C(=O)NC(Cc2ccccc2)C(=O)O)cc1 (stereo unspecified) | 31.3 | 69.3% (inactive)
C[C@H](NC(=O)c1nc[nH]c1C(=O)N1CCc2ccccc2C1)C(=O)OCc1ccccc1 | 29.5 | 65.3% (inactive)
O=c1c(S(=O)(=O)c2ccc(Cl)cc2)cn(Cc2ccccc2)c2ccc(F)cc12 | 38 | 84.1% (inactive)
CCOc1cc(N2CCOCC2)c(OCC)cc1NC(=O)c1oc2ccccc2c1C | 29.4 | 65.1% (inactive)
O=C(CC1C(=O)Nc2ccccc2N1CC(=O)N1CCCC1)Nc1ccc(Br)cc1 (stereo unspecified) | 37 | 81.9% (inactive)
O=C(NC(Cc1ccccc1)C(=O)O)/C(=C/c1ccc(Cl)cc1)NC(=O)c1ccco1 (stereo unspecified) | 24.4 | 54% (inactive)
Cc1cccc(NC(=O)CN2C(=O)/C(=C3\SC(=S)N(CC4CCCO4)C3=O)c3ccccc32)c1 (stereo unspecified) | 43.3 | 95.8% (active)
Cc1nn(CC(=O)N2CCC(N3CCCCC3)CC2)c(=O)c2c1sc1ccccc12 | 27.9 | 61.8% (inactive)
O=C(Nc1ccccc1Cl)C(=O)c1cn(CC(=O)N2CCOCC2)c2ccccc12 | 50.5 | 112% (active)
COC(=O)C1=CN(Cc2ccc(C)cc2)C=C(C(=O)OC)C1c1ccc(F)c(F)c1 | 36.2 | 80.2% (inactive)
Cc1ccc(-c2nnc(Nc3ccc(O)cc3)c3ccccc23)cc1S(=O)(=O)NCCO | 41.1 | 91% (active)
Cc1ccc(S(C)=O)cc1-n1c(=O)n(Cc2ccccc2)c(=O)c2[nH]cnc21 (stereo unspecified) | 12.8 | 28.4% (inactive)

Compound | activation (% of full agonist control) [%] | activation (% of partial agonist control)
CCC(=O)Nc1nonc1-c1nc2ccccc2n1Cc1cccc2ccccc12 | 25.1 | 55.5% (inactive)
O=C(c1cccc(N2C(=O)C3C4C=CC(C4)C3C2=O)c1)N1CCN(c2ccccc2Cl)CC1 (stereo unspecified) | 41.1 | 91% (active)
OCCC1CN(Cc2cccn2-c2cccnc2)CCN1Cc1ccc(F)cc1 (stereo unspecified) | 29.8 | 66% (inactive)
O=C(Cn1c(=O)c(=O)n(Cc2ccccc2)c2ccc(Cl)cc21)Nc1cc(F)ccc1F | 28.4 | 62.9% (inactive)
O=c1c2cn(Cc3ccc(F)cc3)c3ccccc3c-2nn1Cc1ccc(F)cc1 | 40.3 | 89.3% (active)
Cc1cc(C)c2nc(N3C(=O)C(O)=C(C(=O)c4ccco4)C3c3ccco3)sc2c1 (stereo unspecified) | 32.9 | 72.7% (inactive)
CCc1ccc(N2CC(C(=O)OCC(=O)Nc3ccc(C(C)=O)cc3)CC2=O)cc1 (stereo unspecified) | 31 | 68.6% (inactive)
O=C(c1ccccc1)c1ccc(NCCCn2ccnc2)c([N+](=O)[O-])c1 | 26.9 | 59.6% (inactive)
O=C(CCn1c(=O)c2sccc2n(CC(=O)OCc2ccccc2)c1=O)NCc1ccccc1 | 31.1 | 68.8% (inactive)
O=C(Cc1c(C(=O)O)[nH]c2ccccc12)Nc1ccc2c(c1)OCO2 | 7.95 | 17.6% (inactive)
O=C(NCCc1c[nH]c2ccccc12)N[C@@H](Cc1ccccc1)C(=O)O | 33.3 | 73.7% (inactive)
O=C(OCC1OC(Oc2ccc(O)cc2)C(O)C(O)C1O)c1ccccc1 (stereo unspecified) | 9.83 | 21.8% (inactive)
NC(=O)C1CCCN(Cc2c(C(=O)N3CCc4ccccc4C3)nc3ccc(Cl)cn23)C1 (stereo unspecified) | 30.2 | 66.9% (inactive)
COc1ccc(CCn2c(C)cc(C(=O)CN3C(=O)C(=O)N(C4CCCC4)C3=O)c2C)cc1OC | 27.1 | 60% (inactive)
S=C(NCCc1ccccc1)N1CCn2cccc2C1c1ccncc1 (stereo unspecified) | 44.2 | 97.9% (active)
O=C(Cn1c(=O)c(=O)n(Cc2ccccc2)c2ccc(Cl)cc21)Nc1cccc(F)c1 | 25.4 | 56.2% (inactive)
COc1ccc(C2CC(=O)N3CN(c4ccccc4F)CSC3=C2C#N)cc1OC (stereo unspecified) | 29.2 | 64.7% (inactive)
O=C(NC(Cc1c[nH]c2ccccc12)C(=O)O)/C(=C/c1ccc(F)cc1)NC(=O)c1ccccc1 (stereo unspecified) | 32.2 | 71.2% (inactive)
CCN(CC)S(=O)(=O)c1ccc(N2CCOCC2)c(NC(=O)C(C)Oc2ccc(F)cc2)c1 (stereo unspecified) | 29.3 | 64.8% (inactive)
CC(Oc1cccc(Cl)c1)C(=O)Nc1cc(S(=O)(=O)N2CCOCC2)ccc1N1CCCC1 (stereo unspecified) | 35.3 | 78.1% (inactive)
O=C(CN1CCOC1=O)N1CCCC(N2CCN(c3cccc(C(F)(F)F)c3)CC2)C1 (stereo unspecified) | 26.5 | 58.8% (inactive)
COc1ccc(/C(O)=C2/C(=O)C(=O)N(Cc3ccco3)C2c2cccs2)cc1 (stereo unspecified) | 32.1 | 71.1% (inactive)
Nc1ccccc1SC1CC(=O)N(c2ccc3c(c2)OCO3)C1=O (stereo unspecified) | 34.5 | 76.4% (inactive)
O=C(Nc1cc(F)ccc1F)C1CCCN(c2ncnc3c2nc2n3CCCCC2)C1 (stereo unspecified) | 32.1 | 71% (inactive)
